Assay outcomes from PubChem BioAssay.
ATXN2 expr inh – reduces ATXN2 reporter expression in HEK-293 cells | HEK-293 ATXN2-luciferase reporter, luminescence, 24 h | Potency, µM (series often up to 57 µM), for inactives: at the highest dose activity change, negative = inhibition, usual class: inhibitors | 0.72% of 360,000 active; further: potency means the concentration at half of the fitted maximal effect; on the % scale 0 is the no-effect control and ±100 the full control effect; nearly all actives have a fitted effect of over 55% in size
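qHTS (up to 57 uM final) was run with 24 h compound exposure of reporter cells at 37 °C. Each well was multiplexed: SteadyGlo luminescence measured ATXN2-luciferase expression after a fluorogenic Gly-Phe-AFC viability readout (25 uM final).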
IL1B secr inh – inflammasome signaling inhibition, IL-1 beta readout; THP-1 LPS/ATP IL-1B secretion, AlphaLISA, 16 h; hits give low values; AID 743279; activity change, % at 57.5 µM; 4.7% of 360,000 active; in the data active means activity change below about -50%; inconclusive means mostly about -30% to -49%; further: on the % scale 0 is the no-effect control and ±100 the full control effect
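Secreted IL-1B measured by AlphaLISA bead assay after 16 h compound exposure of THP-1 cells; compounds (final up to 57.5 uM) added 1 h before LPS (250 ng/mL) and ATP (1.25 mM) stimulation; lower signal means less secretion.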
S2 tox – cell viability loss in ATXN counter-screen. S2 cells (HEK-293 line with an ATXN2-luciferase reporter) viability, CellTiter-Fluor protease fluorescence, 24 h. Potency, µM (series often up to 56.7 µM), actives largely listed as cytotoxic. 0.49% of 400,000 active; further: potency means the concentration at half of the fitted maximal effect; nearly all actives have a fitted effect of over 40% in size
USP1-UAF1 inh – USP1/UAF1 (human) deubiquitinase inhibition; O94782; Potency, µM (doses to about 57.1 µM), for inactives: at the highest dose activity change, negative = inhibition, usual class: inhibitors; 0.23% of 390,000 active; recombinant USP1/UAF1, Ub-Rhodamine cleavage fluorescence; further: potency means the concentration at half of the fitted maximal effect; on the % scale 0 is the no-effect control and ±100 the full control effect; nearly all actives have a fitted effect of over 60% in size
Target sequence (O94782 whole entry, looked up): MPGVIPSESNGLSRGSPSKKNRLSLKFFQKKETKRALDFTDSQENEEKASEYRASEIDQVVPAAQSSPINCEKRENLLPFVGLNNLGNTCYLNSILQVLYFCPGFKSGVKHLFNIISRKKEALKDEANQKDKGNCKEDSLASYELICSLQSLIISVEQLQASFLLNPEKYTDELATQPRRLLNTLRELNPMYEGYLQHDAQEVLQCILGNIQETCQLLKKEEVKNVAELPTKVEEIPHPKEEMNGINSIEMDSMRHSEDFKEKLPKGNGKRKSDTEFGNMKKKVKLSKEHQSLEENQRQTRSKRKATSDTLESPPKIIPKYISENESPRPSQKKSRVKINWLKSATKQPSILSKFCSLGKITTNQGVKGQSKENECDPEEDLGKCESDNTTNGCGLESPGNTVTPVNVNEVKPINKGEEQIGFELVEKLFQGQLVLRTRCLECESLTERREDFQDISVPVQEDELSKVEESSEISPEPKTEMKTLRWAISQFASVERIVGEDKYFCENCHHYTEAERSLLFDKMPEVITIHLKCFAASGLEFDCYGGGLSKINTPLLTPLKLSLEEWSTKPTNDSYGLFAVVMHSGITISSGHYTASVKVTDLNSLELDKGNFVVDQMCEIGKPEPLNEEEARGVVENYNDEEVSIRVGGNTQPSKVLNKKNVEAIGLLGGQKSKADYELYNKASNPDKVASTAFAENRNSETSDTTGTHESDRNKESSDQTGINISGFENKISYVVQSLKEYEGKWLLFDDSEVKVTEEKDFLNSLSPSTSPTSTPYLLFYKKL
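USP1/UAF1 complex (1 nM) preincubated 15 min at room temperature with compound, then Ub-Rho substrate (150 nM final) added. Kinetic fluorescence at 480/540 nm over 6 reads at 60 s intervals; 50 mM HEPES pH 7.8, 0.5 mM EDTA, 0.1 mg/ml BSA, 1 mM TCEP, 0.01% Tween-20.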
USP2a block – blocks human ubiquitin-specific protease USP2a. AID 463254. USP2 core, Ub-CHOP2 coupled fluorogenic reporter, 485/531. Potency, µM (highest dose often 38.3 µM), for the others: at the top dose activity change, negative = inhibition, usual class: inhibitors. O75604. 0.01% of 330,000 active;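 further: potency means the concentration at half of the fitted maximal effect; plate controls were DMSO wells for no effect and full inhibition by NEM control for full effect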
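USP2 core (10nM final) preincubated 30min RT with compound in 20mM Tris-HCl pH 8.0, 2mM CaCl2, 2mM beta-mercaptoethanol, 0.05% CHAPS; 25nM Ub-CHOP2 plus 25nM reporter substrate added, fluorescence (Ex485/Em531) read after 60min.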
* marks the source's active call; other numbers are inactive results; i = inactive; ? = inconclusive; / = no result shown; [ ] = dose if it differs, or a comment. Compounds with a hit are over-represented: about 4.8% of the library has one in this group of screens. Unless noted, the call rests on the fitted dose curve; in most records, active means well fitted curve in the direction sought with a large enough effect; inconclusive means small, poorly fitted or top-dose-only effect, or another doubt; inactive means no such curve, though single readings can be large; an effect the other way counts as inactive or inconclusive.

SMILES	ATXN2 expr inh	IL1B secr inh	S2 tox	USP1-UAF1 inh	USP2a block
C/C(COc1ccccc1)=N\NC(=O)c1nnn(-c2nonc2N)c1CSc1ccc(C)cc1	/	-29	i	3%	/
CCCCCCN1C[C@@H](O)[C@H](n2cc(-c3ccc(F)cc3)nn2)C[C@@H]1c1ccc(OC)cc1	-2%	-3	?	-25%	/
CCN1C(=O)[C@H]2[C@@H](c3ccc(-c4cccc(Cl)c4)c(OC)c3)N[C@@](CC(C)C)(C(=O)OC)[C@H]2C1=O	-14%	-61*	i	-20%	3%
Cc1ccc(CS(=O)(=O)c2nc3c(c(N(C)C)n2)CCCC3)cc1	16%	-79*	i	-15%	1%
COc1ccc(CNC(=O)[C@@H](NC(=O)C2CCN(C(=O)[C@@H](N)CCSC)CC2)C(C)C)cc1	2%	2	i	-20%	0%
Cc1cc(C)nc(S[C@@H]2C[C@@H](C(=O)N3CCCN(C)CC3)N(Cc3cc(F)ccc3F)C2)n1	/	/	i	/	/
Cc1ccc(/C=C/C(=O)c2ccccc2O)cc1	42%	-102*	i	-6%	0%
O=C(Nc1ccc(N2CCOCC2)cc1)c1cnccn1	2.5µM*	-13	i	-5%	3%
Cc1ccc(C2C3=C(CC(C)(C)CC3=O)NC3=C2C(=O)c2ccccc23)cc1 (centres undefined)	-21%	-57*	?	-21%	-2%
COc1ccc(-c2[nH]ncc2CN2CCN(C(=O)c3ccco3)CC2)cc1F	-8%	-14	i	-3%	9%
CC(C)OC(=O)CN1C(=O)S/C(=C/c2ccc(N3CCCCC3)o2)C1=O	-3%	-104*	i	?	-1%
CCc1ccc(CNC(=O)CCC(=O)N2Cc3cccc(OC)c3Oc3ncccc32)cc1	0%	-7	i	-26%	4%
COc1ccc(CCNC(=O)c2ccc(Cn3c(=O)c4ccccc4n(Cc4cccc(Cl)c4)c3=O)cc2)cc1OC	-14%	/	?	-18%	/
Cc1cc(Nc2ccc([N+](=O)[O-])cc2)nc2ccccc12	/	0	i	-12%	0%
O=C(O)CSc1cc(NS(=O)(=O)c2ccc(Br)cc2)c2ccccc2c1O	/	-51*	i	35µM*	-2%
Cc1cccc(N/C(N)=N/c2nc(C)cc(C)n2)c1	-5%	-109*	i	-3%	0%
CCOC(=O)c1oc2ccc(CNC3CCCCC3)c(Cl)c2c1C	-34%	-82*	i	?	3%
CCOC(=O)C1CCN(C(=O)c2ccc3c(=O)n4nc(Nc5ccccc5OC)sc4nc3c2)CC1	/	-52*	i	?	/
O=C(NC1CCCC1)c1cccc2c1C(=O)c1ccc(Cl)cc1S2(=O)=O	-9%	-1	i	?	0%
CCN(CC(=O)NC(C)(C)C)Cc1nc2c(Br)cc(Br)cc2c(=O)[nH]1	18µM*	-100*	?	-2%	-1%
CC(COc1ccc(/C=C/c2ccccc2)cc1)[N+](C)(C)C (centres undefined)	1%	151	i	-22%	0%
CC(C)(C)C(=O)Nc1ccc(/C=C/C(=O)c2ccco2)cc1	61%	-102*	?	-18%	0%
CC(C)COc1ccc(/C(=N/O)c2ccccc2)cc1	38%	-79*	i	?	-2%
Cc1ccc(-c2nn(-c3cccc(F)c3)cc2CN(Cc2nccn2C)C(C)C)o1	-14%	-96*	?	-21%	3%
Cc1ccc(N=N/C(=C\O)C(=O)c2ccncc2)cc1	-8%	-7	i	-11%	3%
SMILES	ATXN2 expr inh	IL1B secr inh	S2 tox	USP1-UAF1 inh	USP2a block
CCOC(=O)c1ccc(NC(=O)C2CCN(C(=O)N3CC(C)Oc4ccc(C)cc43)CC2)cc1 (centres undefined)	/	/	/	-16%	/
CCCCCCCC(=O)OCC(=O)[C@@]1(O)CC[C@H]2[C@@H]3CCC4=CC(=O)CC[C@]4(C)[C@H]3[C@@H](O)C[C@@]21C	-6%	-53*	i	-26%	-10%
Cc1cccc(Sc2ccc([N+](=O)[O-])cc2[N+](=O)[O-])n1	/	-171*	i	3%	1%
CN(CC=CC#CC(C)(C)C)Cc1cccc2ccccc12	-15%	/	/	/	/
Nc1ccccc1N=Cc1ccc(-c2cccc(Cl)c2)o1	0%	-82*	i	-21%	-6%
CCCCCCSc1cc(-c2nc3ccc(C)cn3c2NCCCC)ccc1OC	0%	-72*	14µM*	-14%	-1%
Cc1cc(C)cc(NC(=O)Nc2ccc3c(c2)N(C)C(=O)CS3)c1	-10%	-50*	i	-24%	-2%
COc1cc(-c2cc(NC(C)=O)c3ncc(-c4ccc(C(C)=O)cc4)n3c2)cc(OC)c1OC	-22%	-64*	i	/	/
O=C1C=CC(=Nc2ccc(F)cc2)O1	4%	-51*	i	-3%	/
COc1ccc(NC(=O)Cn2cnc3c(nc4n3CCCCC4)c2=O)cc1Cl	5%	/	i	-20%	/
O=c1cc(-c2ccccc2)oc2ccc(Cl)cc12	2%	28	i	-3%	/
O=[N+]([O-])c1cnc(Nc2ccc(Cl)cn2)c([N+](=O)[O-])c1	-11%	-55*	?	-19%	3%
CN(C)CCCN(C(=O)CCc1ccccc1)c1nc2ccc(Br)cc2s1	25µM*	-102*	?	-4%	2%
C#CCOCCOCCOCCNc1nc(N2CCN(C(=O)CCCCCCCCCCNC(=O)[C@@H](CCSC)n3cc(CCO)nn3)CC2)nc(N2CCN(C(=O)CCCCCCCCCCNC(=O)[C@H]([C@@H](C)CC)n3cc(CCCCCN)nn3)CC2)n1	28µM*	-72*	14µM*	?	-16%
CCOC(=O)Cn1nnnc1C(CC)N(Cc1ccccc1)Cc1cc2cc(C)ccc2[nH]c1=O (centres undefined)	22%	16	i	-19%	-2%
COc1cccc(CNC(=O)C2CCCN(c3nn4cc(-c5ccc(C)cc5)nc4s3)C2)c1 (centres undefined)	/	/	/	-3%	/
COc1ccc2c3c(c(=O)oc2c1)C1O[C@](c2ccsc2)(Cc2cc(C#N)ccc21)O3	/	/	/	/	2%[7.66 µM]
COc1ccc(CC(=O)Nc2ccc(-c3cn4ccccc4n3)cc2)cc1	5%	19	i	1%	0%
Nc1c(C(O)(C(F)(F)F)C(F)(F)F)cc(C(O)(C(F)(F)F)C(F)(F)F)c2ccccc12	?	-96*	?	-21%	4%
C#CCOCCOCCOCCNc1nc(N2CCN(C(=O)CCCCCCCCCCNC(=O)Cn3cc(CCCCCN)nn3)CC2)nc(N2CCN(C(=O)CCCCCCCCCCNC(=O)[C@H]([C@@H](C)CC)n3cc(CCCCCN)nn3)CC2)n1	?	-106*	22µM*	?	?
CS(=O)(=O)c1ncc(Cl)c(C(=O)Nc2ccc(OC(F)F)cc2)n1	?	-99*	?	-12%	0%
COc1ccc(-n2c(C)cc(C(=O)CCl)c2C)cc1	30µM*	-77*	27µM*	-24%	2%
CCCCn1c(N)c(N(CC(C)C)C(=O)c2ccc(-c3ccc(Cl)cc3)o2)c(=O)[nH]c1=O	?	?	?	-24%	0%
